Screening data (PubChem BioAssay)
This is a sample that favours compounds with a hit; in the whole collection about 1.1% have one here.
SARS PLP yeast = SARS-CoV PLP inhibition in yeast | S. cerevisiae expressing SARS-CoV PLpro, growth rescue | Potency, µM (doses to about 32.9 µM), without a hit: at the highest dose activity, positive = growth rescue, usual class: activators | 330,000 compounds, 0.19% hits; calls by dose curve; note: 0% is about no effect; nearly all actives have a fitted effect of over 55% in size
Giardia FBPA inh = blocks Giardia fructose-bisphosphate aldolase activity; Potency, µM (top dose mostly 59.6 µM), inactives show at the highest dose activity, negative = inhibition, most hits filed as inhibitors; purified Giardia FBPA; 290,000 compounds, 0.71% hits; note: % is set by controls: 0 for no effect and ±100 for the full control effect; nearly all actives have a fitted effect of over 55% in size
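40 nM FBPA preincubated 10 min at RT with compound (up to 57.5 uM final), then substrate plus GAPDH/TPI/NAD/arsenate coupling and diaphorase/resazurin added. Fluorescence read after 20 min at RT, 525/598 nm.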
LmPK inhibitor = blocks Leishmania mexicana pyruvate kinase activity. purified LmPK, Kinase-Glo ATP luminescence, 1 h. Potency, µM (top dose mostly 57.5 µM), for inactives: top-dose activity change, negative = inhibition, most hits filed as inhibitors. 290,000 compounds, 0.37% hits; note: % is set by controls: 0 for no effect and ±100 for the full control effect
Target sequence (Q27686 whole entry, looked up): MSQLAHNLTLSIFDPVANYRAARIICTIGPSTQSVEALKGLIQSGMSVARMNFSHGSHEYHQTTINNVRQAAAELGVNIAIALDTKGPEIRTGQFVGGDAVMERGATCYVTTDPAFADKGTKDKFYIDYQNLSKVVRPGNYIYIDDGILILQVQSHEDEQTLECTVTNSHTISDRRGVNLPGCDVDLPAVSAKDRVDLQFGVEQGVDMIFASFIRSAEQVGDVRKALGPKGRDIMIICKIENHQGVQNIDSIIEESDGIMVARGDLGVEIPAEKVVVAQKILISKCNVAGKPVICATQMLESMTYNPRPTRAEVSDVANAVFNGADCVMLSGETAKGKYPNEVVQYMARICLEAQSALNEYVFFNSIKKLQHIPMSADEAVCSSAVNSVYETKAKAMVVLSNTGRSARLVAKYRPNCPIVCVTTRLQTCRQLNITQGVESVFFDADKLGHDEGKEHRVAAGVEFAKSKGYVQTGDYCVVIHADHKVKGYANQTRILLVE
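Purified LmPK (0.1 nM) with 0.5 mM PEP and 0.1 mM ADP in imidazole buffer pH 7.2 with MgCl2/KCl, 1 h at room temperature. ATP formed was read by luciferase luminescence and normalized to no-enzyme and uninhibited controls.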
Tb PYK inh = blocks Trypanosoma brucei pyruvate kinase | Q57TT1 | TbPYK enzyme, Kinase-Glo Plus ATP luminescence, 45 min | Potency, µM (titrated, usually from 76.8 µM), without a hit: top-dose activity, negative = inhibition, actives largely listed as inhibitors | 410,000 compounds, 0.12% hits; note: % is set by controls: 0 for no effect and ±100 for the full control effect; nearly all actives have a fitted effect of over 50% in size
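Luminescent Kinase-Glo Plus end-point after 45 min room-temperature reaction of T. brucei pyruvate kinase started with 130 uM ADP (final). Buffer TEA 50 mM pH 7.2 with KCl, MgCl2, BSA, Tween-20; titration-based qHTS with fitted concentration-effect curves.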
RE007 growth inh = less growth of the S. pombe RE007 Vpr strain. S. pombe RE007 Vpr strain, BacTiter-Glo ATP luminescence, 24 h. Potency, µM (top dose mostly 92.2 µM), without a hit: top-dose activity change, negative = less growth, usual class: inhibitors. 360,000 compounds, 0.21% hits; active = well fitted falling curve with a large enough effect; inconclusive = small, poorly fitted or top-dose-only effect; inactive = no such curve, though single readings can be large or run the other way; note: % is set by controls: 0 for no effect and ±100 for the full control effect; nearly all actives have a fitted effect of over 50% in size
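Fission yeast strain RE007, carrying one chromosomally integrated HIV-1 vpr copy, was seeded at OD 0.01 in PMG+AL medium with 23 nL pinned compound. After 24 h at 30 °C and 99% humidity, viability was read by BacTiter-Glo luminescence.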
An asterisk follows results filed as active; ? = inconclusive; nt = no result shown. Unless noted, calls come from the whole dose curve; as a rule, active = well fitted curve in the direction sought with a large enough effect; inconclusive = small, poorly fitted or top-dose-only effect, or another doubt; inactive = no such curve, though single readings can be large; an effect the other way counts as inactive or inconclusive. Potency is the fitted concentration of half-maximal effect.

SMILES | SARS PLP yeast | Giardia FBPA inh | LmPK inhibitor | Tb PYK inh | RE007 growth inh
N#C/C(=C/c1ccc(N2CCOCC2)o1)c1ccc(Br)cc1 | -11% | nt | 2% | 25µM* | -5%
COCn1c(-c2ccc(OC)cc2)nc2ccccc21 | -24% | 1% | 22µM* | -9% | -4%
O=C1/C(=C/c2ccco2)CCc2ccccc21 | -1% | -25% | 13µM* | ? | ?
C=Cc1c(C)/c2[n-]/c1=C\c1[n-]c(c(CC)c1C)/C=c1\[n-]c3c(c1C)C(=O)C(C(=O)[O-])C=3c1[n-]c(c(C)c1CCC(=O)[O-])\C=2.[Cu].[Na+].[Na+] (stereo unspecified) | nt | 14µM* | nt | -17% | nt
O=c1c(-c2ccccc2)coc2cc(O)cc(O)c12 | nt | 20µM* | nt | nt | nt
Cc1nc(C)c(/C(O)=C/c2nc3ccc([N+](=O)[O-])cc3oc2=O)o1 | -1% | 13µM* | -3% | nt | nt
O=C(NC1CCCCCC1)c1ccc([N+](=O)[O-])s1 | -4% | nt | nt | 4% | 45µM*
CC/C=C(\C(=O)N[C@H]1C(=O)N2C(C(=O)OCOC(=O)C(C)(C)C)=C(COC(N)=O)CS[C@H]12)c1csc(N)n1 | nt | nt | nt | -8% | nt
CC(C)Cn1c(=O)c2sccc2n2c(CCCC(=O)N3CCN(c4ccc(F)cc4)CC3)nnc12 | nt | nt | nt | -4% | nt
N#C/C(N=Nc1ccccc1O)=N\Nc1ccccc1O | -3% | nt | nt | ? | 11µM*
Cc1ccc2sc(N3CCN(C(=O)CCS(=O)(=O)c4ccc(Cl)cc4)CC3)nc2c1C | nt | nt | nt | -3% | nt
Cc1ccc(C(=O)ONc2ccc(N=O)cc2)cc1 | -12% | -7% | 10µM* | ? | 5.6µM*
O=S(=O)(O)OCC1OC(COS(=O)(=O)O)(C2(OS(=O)(=O)O)OC(CO)C(OS(=O)(=O)O)C(OS(=O)(=O)O)C2OS(=O)(=O)O)C(OS(=O)(=O)O)C1OS(=O)(=O)O (stereo unspecified) | nt | nt | nt | -3% | nt
Cc1cccc(Cn2c(=O)n(-c3ccc(Cl)c(Cl)c3)c(=O)c3c(C)c(C)sc32)c1 | nt | nt | nt | 1% | nt
O=C(Nc1cccc(Cl)c1)Nc1ncc(CCNc2ncnc3ccsc23)s1 | nt | nt | nt | 0% | nt
CCOc1ccc(C(=O)Nc2cccc(C)n2)cc1 | -8% | -12% | 16µM* | -14% | ?
C[C@@H](C(=O)O)c1ccc(C2CCCCC2)c2ccccc12 | nt | nt | nt | 2% | nt
Cc1ccc(S(=O)(=O)c2ccccc2)cc1S | 0% | -4% | 14µM* | nt | nt
O=C1c2ccccc2C(=O)N1CCSc1n[nH]c(=S)s1 | 7% | -12% | 17% | 28µM* | -7%
Cc1cccc(N2C(=O)CC(N3CCC(c4nc5ccccc5[nH]4)CC3)C2=O)c1 (stereo unspecified) | -35% | 3% | -10% | 0% | 28µM*
O=c1c(O)c(-c2ccc(O)c(O)c2)oc2c(O)c(O)cc(O)c12 | nt | 7.1µM* | nt | nt | nt
CCCCCCCCCCCCCC[n+]1ccc(C)cc1 | nt | nt | nt | 5% | nt
C[C@@H](NCCCc1cccc(C(F)(F)F)c1)c1cccc2ccccc12 | nt | nt | nt | -1% | nt
O=C(O/N=C1/CCCc2occc21)c1ccccc1 | 5% | -1% | 13µM* | -6% | -19%
Cc1ccc(NCc2n[nH]c(=S)n2-c2ccccc2)cc1 | 0% | -2% | 2% | 2.8µM* | 6%
SMILES | SARS PLP yeast | Giardia FBPA inh | LmPK inhibitor | Tb PYK inh | RE007 growth inh
S=C(S)N1CCNCC1 | nt | nt | nt | 0% | nt
COc1ccc(N2C(=O)CC(N3CCC(n4c(=O)[nH]c5ccccc54)CC3)C2=O)cc1 (stereo unspecified) | -32% | 1% | 0% | 0% | 28µM*
O=C(/C=C/c1ccc2c(c1)OCCO2)c1ccccc1 | -2% | -4% | 13µM* | -7% | ?
Cc1ccc2c(=O)c(C(=O)c3cccc(Cl)c3)cn(CC(=O)NCc3ccc(F)cc3)c2n1 | nt | nt | nt | 3% | nt
Cc1nnc(N/N=C/c2cccc(C(F)(F)F)c2)n1N | -6% | ? | 4% | -8% | -6%
Cc1[nH]c(=O)c(C#N)c2c1CCCC2 | 2% | 0% | -7% | -3% | -2%
COC(=O)C1=C(C)OC(N)=C(C#N)C1c1cccnc1 (stereo unspecified) | 2% | ? | 3% | 4% | -6%
CCN(c1ccccc1)S(=O)(=O)c1ccc(Cl)c(NC(=O)COC(=O)c2cc(O)c3ccccc3c2O)c1 | -5% | 5µM* | -4% | nt | nt
CCOc1cc(C(=O)Nc2cc(C)ccn2)cc(OCC)c1OCC | -43% | 20% | 4% | 2% | -20%
CCCN(c1ccc(C(C)C)cc1)S(=O)(=O)c1ccc2c(c1)oc(=O)n2CC(=O)OCC | nt | nt | nt | -5% | nt
O=C1[C@@H]2[C@@H](CN3CN(c4ccccc4)N=C(c4ccccc4)[C@@]23c2ccccc2)C(=O)N1c1ccccc1 | nt | nt | nt | -21% | 40µM*
CC(C)(C)C1=CC(=O)C(N2CCOCC2)=CC1=O | -14% | 1.8µM* | -10% | -26% | -12%
COc1ccc(-c2nc3ccc(C4=C(C)CC(=O)NN4)cc3[nH]2)cc1 | nt | nt | nt | 3% | nt
Cc1ccc2nc(NNC(=O)c3ccc(S(=O)(=O)N4CCc5ccccc5C4)cc3)sc2c1 | 5µM* | 11% | 3% | -4% | 3%
COc1ccc(Cl)cc1NC(=O)c1cc2c(=O)n3ccccc3nc2s1 | nt | nt | nt | -2% | nt
COc1cccc(NC(=O)CSc2nc(-c3ccccc3)nc3c2Cc2cc(Cl)ccc2O3)c1 | nt | nt | nt | -4% | nt
CCOC(=O)c1ccc(N2C(=O)CC(N(C)CCc3ccc(OC)c(OC)c3)C2=O)cc1 (stereo unspecified) | -29% | -6% | 9% | -5% | 4µM*
COc1ccccc1-c1nc2c(c(SCC(=O)Nc3ccc(C)c(C)c3)n1)Cc1c(CO)cnc(C)c1O2 | nt | nt | nt | 0% | nt
CS(=O)(=O)N(Cc1ccco1)CC(O)Cn1cc(C=O)c2ccccc21 (stereo unspecified) | 10µM* | 0% | 6% | 0% | 5%
NC(CO)C(=O)NNCc1ccc(O)c(O)c1O (stereo unspecified) | ? | 7.9µM* | -1% | -6% | 7%
CCn1c(CNS(=O)(=O)c2ccc(Br)cc2)n[nH]c1=S | 0% | nt | 2% | ? | 8%
